Measured values as given in PubChem BioAssay AID504853 (Southern Research Specialized Biocontainment Screening …, 2011).
Measured potencies and affinities stand elsewhere. Values without a mark were called inactive. The rule behind the calls is not given here.

test: HepG2 cell cytotoxicity, dose response, cytotoxicity control, set 3 (AID 504853); conditions: series mostly up to 50 µM; viability: at the top concentration

Row | Compound | viability
1 | O=C(CSc1nc2ccccc2c(=O)[nH]1)N1CCOCC1 | 107%
2 | O=C(CSc1ccccn1)NC1CCCCC1 | 92.8%
3 | CN(C)C(=O)CSc1nc2ccccc2c(=O)[nH]1 | 95.9%
4 | CC[N+](C)(CC)CCCCOc1ccc2c(c1)C(=O)c1cc(OCCCC[N+](C)(CC)CC)ccc1-2 | 83.8%
5 | Cc1cccc(/C=C/C(=O)c2ccc([N+](=O)[O-])o2)c1 | 98.6%
6 | COC(=O)C(C)Oc1ccc(Cc2ncc(C(F)(F)F)cc2Cl)cc1 (stereo unspecified) | 94.3%
7 | O=C(CSc1nc2c(c(=O)[nH]1)CCCC2)NC1CCCCC1 | 99.1%
8 | CCC(Sc1nc2ccccc2c(=O)[nH]1)C(=O)NC1CCCCC1 (stereo unspecified) | 104%
9 | O=C(CSc1nccc(=O)[nH]1)NC1CCCCC1 | 99.4%
10 | Cc1nc(SCC(=O)NCCC(C)C)[nH]c(=O)c1C | 102%
11 | Cc1ccc(NC(=O)COC(=O)CCc2c[nH]c3ccccc23)cc1[N+](=O)[O-] | 99.5%
12 | CCOC(=O)CSc1nc(C)c(C)c(=O)[nH]1 | 99.2%
13 | O=C(CSc1nc2ccccc2c(=O)[nH]1)NCc1ccc(Cl)cc1 | 94.7%
14 | COC(=O)C(Nc1nc(SCC(=O)NC2CCCCC2)nc2ccccc12)c1ccccc1 (stereo unspecified) | 80.8%
15 | Cc1cnc(SCC(=O)NC2CCCCC2)[nH]c1=O | 108%
16 | Cc1[nH]c(=S)[nH]c(=O)c1C | 106%
17 | CC(C)CCNC(=O)CSc1nc2c(c(=O)[nH]1)CCC2 | 88.6%
18 | O=C(CSc1nc2c(c(=O)[nH]1)CCC2)NC1CCCCC1 | 99.8%
19 | CCSc1nc(C)c(C)c(=O)[nH]1 | 99.4%
20 | Cc1c[nH]c(=S)[nH]c1=O | 100%
21 | COc1cccc(NC(=O)CSc2nc3c(c(=O)[nH]2)CCC3)c1 | 93.1%
22 | Cc1ccc(NC(=O)CSc2nc3ccccc3c(=O)[nH]2)cc1Cl | 96.8%
23 | CC(Sc1nc2ccccc2c(=O)[nH]1)C(=O)NC1CCCCC1 (stereo unspecified) | 96.2%
24 | Cc1cc(=O)[nH]c(=S)[nH]1 | 98.9%
25 | COc1cccc(NC(=O)CSc2nc3ccccc3c(=O)[nH]2)c1 | 97.3%
26 | O=C(CSc1ncccn1)NC1CCCCC1 | 97.8%
